High-throughput results from PubChem.
Lmaj promast = inhibitors of Leishmania major promastigote growth; inhibition, % at 10 µM; Leishmania major promastigotes, resazurin fluorescence viability; hit rate 9% among 200,000; in the data active means inhibition above about 50%;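 further: promastigotes grown with compound for 44 hours at 28 °C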
Autophagy mod = modulators of autophagy; MEF GFP-LC3 puncta imaging; test concentration mostly 10 µM; calls only at 10 µM (by protocol); hit rate 0.98% among 190,000; AID 463193;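 active means percentage of spot-positive cells more than 3 SD above its plate mean, without a fluorescence outlier flag or 80% toxicity; inconclusive means no clear call, values can overlap the other calls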;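 further: spot-positive cell cutoff set from DMSO-treated cells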
INS promoter inh = TRM-6 insulin promoter activity inhibition | hit rate 0.9% among 130,000 | inhibition, % at 2 µM | TRM-6 cells (human fetal islet line), insulin promoter-eGFP reporter, imaging; reporter expression induced with tamoxifen | AID 1273;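 active means inhibition above the mean plus 3 SD, with well images judged a real hit on visual review, cut at about 60% in these data, passing the limit was not always enough; inconclusive means inhibition over the cutoff but images rejected on review; inactive means inhibition not above the cutoff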
WT yeast gro inh = growth inhibition of WT yeast, mitochondrial fusion screen. mitochondrial fusion phenotypic screen, WT strain. inhibition, % at 10 µM. hit rate 2.1% among 190,000. AID 1362; in the data active means inhibition above about 58%; tested in S. cerevisiae
Ins promoter up = MIN6 insulin promoter up-regulation. MIN6 insulin promoter-GFP reporter, high-content imaging; active compounds read high. z-score at 5 µM. hit rate 0.3% among 190,000. AID 1625;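 active means z-score above 3 at 5 µM with at least 500 cells counted in the well; inconclusive means wells under 500 cells, flagged as cytotoxic or low count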
* marks the source's active call; other numbers are inactive results; i = inactive; u = inconclusive; x = not tested or not shown; + = active, no number. Rows were chosen to be rich in hits. Some 11% of all compounds tested hit in one or more screens of this group.

SMILES	Lmaj promast	Autophagy mod	INS promoter inh	WT yeast gro inh	Ins promoter up
CCOC(=O)c1ccc(NC(=S)N(CCCN2CCN(CC)CC2)Cc2cccs2)cc1	14	i	x	8	0.17
COCCNC(=O)C(=O)N/N=C/c1ccc(C(=O)OC)cc1	0	i	-30	5	0.45
O=C(NCC(c1cccnc1)N1CCN(c2ccccc2F)CC1)c1ccccc1 (stereo not given)	84*	i	-30	2	-0.23
COC(=O)c1ccc(NC(CC(C)C)C(=O)OC)c([N+](=O)[O-])c1 (stereo not given)	52*	i	14	24	-0.04
Cc1ccc(-n2c(C)nn(Cc3ccc([N+](=O)[O-])cc3)c2=O)cc1	-8	i	x	-14	-0.54
COc1ccc(C(=O)c2c(C(F)(F)F)oc3c2C(=O)c2ccccc2C3=O)cc1OC	100*	i	25	90*	u
COc1ccc(N2CCN(C(c3cc4cc(C)ccc4[nH]c3=O)c3nnnn3Cc3ccccc3)CC2)cc1 (stereo not given)	99*	i	-6	6	-0.1
Cc1ccccc1S(=O)(=O)c1c(C)cc(C)n(C)c1=O	2	i	57	-6	0.11
CCOC(=O)c1c(NC(=O)c2cccs2)sc2c1CCN(C(=O)OCC)C2	35	i	25	63*	-1.5
OCCCc1nc2n(n1)C(c1cccs1)C=C(c1ccc(Br)cc1)N2 (stereo not given)	2	i	x	61*	1.1
CCN(CC)CCN(Cc1cc2ccc(C)cc2[nH]c1=O)C(=O)Nc1ccc(Cl)cc1	63*	i	-87	3	-0.94
Cc1ccc2nsnc2c1NC(=O)c1cccc([N+](=O)[O-])c1	-1	i	-41	-5	0.27
O=[N+]([O-])c1ccc(/C=N/n2c(-c3cccnc3)n[nH]c2=S)cc1	-3	i	x	-6	1.2
O=C(NC12CC3CC(CC(C3)C1)C2)c1ccc(-c2ccccc2Cl)o1	31	i	-219	10	-0.08
CN(C)CCOc1ccc(C(C)(C)c2ccccc2)cc1	72*	i	x	-4	-0.3
O=C(OCC(=O)N1N=C(c2ccc(Cl)cc2)CC1c1ccco1)c1ccco1 (stereo not given)	-2	i	x	31	-0.18
Cc1ccnc2nc(C(=O)OCC(=O)NCCc3ccccc3)nn12	-9	i	73*	-12	-0.55
COC(=O)c1ccc(Oc2ccc(C(F)(F)F)cn2)cc1	-3	i	x	41	-0.46
Cc1cc(C(=O)OCC(=O)Nc2cccc(S(N)(=O)=O)c2)c2ccccc2n1	x	x	x	x	0.81
CC(C)(C)Nc1nc(N2CCCC2)nc(N2CCCC2)n1	98*	i	-29	11	-1.4
CCCCN(C)CCC(=O)Nc1ccc2c(c1)CCC2	32	i	-27	-4	-1.5
O=C(NCc1ccc(F)cc1)C1CCCN(c2nc3ccsc3c(=O)s2)C1 (stereo not given)	-13	i	x	-8	-0.12
O=C(Nc1ccccc1N1CCOCC1)c1cccc([N+](=O)[O-])c1	-1	i	-36	-6	0.17
Cn1c(=O)[nH]c(=O)c2c1nc(Br)n2CCSc1ncccn1	0	i	-61	75*	x
CC(=O)NS(=O)(=O)c1ccc(NC(=O)CSc2ccc(C)cc2)cc1	-7	i	x	-13	0.75
SMILES	Lmaj promast	Autophagy mod	INS promoter inh	WT yeast gro inh	Ins promoter up
O=C(NC12CC3CC(CC(C3)C1)C2)OCCNC1CCCCC1	x	x	x	x	-0.16
CC1CCc2c(sc3nn[nH]c(=O)c23)C1 (stereo not given)	-4	i	20	-18	4.2*
CCOC(=O)c1sc(Nc2nc(OC)cc(OC)n2)nc1C	54*	i	x	15	-0.28
Cc1nc2ccccn2c1C(=O)NNS(=O)(=O)c1ccc(C(C)(C)C)cc1	25	i	-5	4	-0.21
CCN1CCN(c2nc(-c3cccnc3)nc3ccccc23)CC1	54*	i	-11	6	-0.21
CC(C)CCNCC(O)CON=C1c2ccccc2-c2ccccc21 (stereo not given)	88*	i	x	41	0.31
COc1cccc(-c2cc(C(F)(F)F)n3nc(C(=O)N4CCCCC4c4cccnc4)cc3n2)c1 (stereo not given)	89*	i	29	27	-0.68
COc1ccc(CNCC(O)(c2ccc(Cl)cc2)c2ccc(Cl)cc2)cc1OC	47	i	x	-2	-0.07
CCCCN(CC)CCCNC(=O)c1csc2c1CCCCC2	87*	i	-50	-14	-0.75
O=C(NCC1CCCO1)C(c1cccs1)N(Cc1ccccc1Cl)C(=O)c1ccc(-c2ccccc2)[nH]1 (stereo not given)	100*	i	-46	20	-0.49
Cc1ccc(-n2c(C)cc(/C=N/NC(=O)c3ccc(CN4CCOCC4)cc3)c2C)cc1	53*	i	-52	8	-0.91
Cc1c(/C=N/NC(=O)c2ccc(Br)o2)cnn1C	x	x	x	x	-0.02
CC(C(=O)NCc1cccnc1)N1C(=O)c2ccccc2C1=O (stereo not given)	-2	i	-38	7	x
O=C(NCCCN1CCC(Cc2ccccc2)CC1)C1CC(=O)N(C2CCCCCC2)C1 (stereo not given)	5	i	-42	-6	0.91
Cc1ccc(C)c(N2CCN(C(=O)C(Cc3ccccc3)n3cccc3)CC2)c1 (stereo not given)	22	i	x	62*	-1.4
O=C1CCCC2=C1C(c1ccc(Cl)cc1)C1C(=O)c3ccccc3C1=N2 (stereo not given)	57*	i	43	3	x
COc1ccc(N2CCN(C(=O)CCc3ccc(S(=O)(=O)NC(C)C)cc3)CC2)cc1	4	i	31	-25	0.36
Cc1ccc(CNC(=O)CCCCCNc2nc(=S)[nH]c3ccccc23)cc1	0	i	x	-7	-0.43
COc1cccc(/C=C/C(=O)OCC(=O)Nc2ccc(S(=O)(=O)N3CCCC3)cc2)c1	68*	i	-14	3	0.86
CC(C)c1ccc(N=c2c([N+](=O)[O-])nn(-c3ccc4c(c3)OCCO4)n2O)cc1	2	i	12	29	-0.15
Cc1ccc(NC(=O)c2cc([N+](=O)[O-])ccc2NCc2cccnc2)cc1	4	i	-31	-16	0.44
Cc1ccc2c(c1)nnn2C1CCN(C(=O)NCc2ccccc2)CC1	8	i	25	-2	0.12
O=C1c2ccccc2C(=O)N1CCCCN(C(=O)c1cc([N+](=O)[O-])ccc1Cl)c1ccc(Cl)cc1	58*	i	-11	66*	-0.58
O=C(O)CN1C(=O)Nc2ccc(Br)cc2C1c1ccccc1 (stereo not given)	-8	i	18	-7	0.32
Clc1ccccc1OCCCCN1CCCC1	96*	i	-64	-2	0.21
SMILES	Lmaj promast	Autophagy mod	INS promoter inh	WT yeast gro inh	Ins promoter up
COC(=O)c1ccc(CNC(=O)COC(=O)COc2ccc(OC)cc2)cc1	-8	i	-67	-10	0.98
Cc1nn(CC(=O)Nc2ccc3c(c2)nc2n3CCN(C3CCCCC3)C2)c(=O)c2ccccc12	72*	i	x	8	-0.36
Cc1ccc(C)c(N2CCN(C(=O)c3ccc(CS(=O)(=O)c4ccccc4C)o3)CC2)c1	9	i	-68	57	-0.47
CCc1ccccc1NC(=O)/C(C#N)=C\c1ccc(Sc2ccccc2)o1	-4	i	3	-9	0.09
Cc1ccccc1-n1c(SCC(=O)Nc2ccccc2)nc2nc3c(cc2c1=O)CCCC3	98*	i	11	5	-0.55
COc1cc(CNCCO)cc(Cl)c1OCc1ccc(Cl)cc1Cl	100*	+	x	85	x
